Data on 15 molecules can be found in PubChem BioAssay.

Test [1] has as its system TRPC4 beta (transient receptor potential cation channel C4), mouse. In words: TRPC4 cation channel opening, retest – cell-based, Fluo4 calcium, HEK293 TRPC4beta/mu-opioid, duplicates, 10 µM, confirmation (AID 2426;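 active means fluorescence ratio normalized to control raised more than 50% in primary screen plus both repeat runs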). To be noted: Fluo4 calcium fluorescence, at 10 µM; hits give high values.
Test [2] has as its system transient receptor potential cation channel C4 beta (TRPC4), mouse. In words: TRPC4 cation channel opening, second retest – cell-based, second round, Fluo4, HEK293 TRPC4beta/mu-opioid, 1 µM, confirmation (AID 2461;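 active means primary screen active and over 50% activation in each of two duplicate runs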). The note with it: Fluo4 calcium fluorescence, at 1 µM; hits give high values.
Test [3] deals with TRPC4 (transient receptor potential cation channel C4 beta), mouse. In words: potentiation of DAMGO EC20 TRPC4 response – cell-based, second round, Fluo-4, HEK293 TRPC4beta/mu-opioid, 1 µM, confirmation (AID 2554;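 active means primary screen hit whose fluorescence ratio, in both repeats, exceeds the weak agonist control mean by 3 SD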). To be noted: DAMGO EC20, Fluo-4 calcium flux, at 1 µM; hits give high values.
Test [4] concerns TRPC4 beta (transient receptor potential cation channel C4), mouse. The experiment in a line: potentiation of DAMGO EC20 TRPC4 response – cell-based, Fluo-4, HEK293 TRPC4beta/mu-opioid, confirmation (AID 2555;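 active means primary screen hit whose calcium fluorescence ratio, in both repeats, exceeds the weak agonist control mean by 3 SD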). To be noted: DAMGO EC20, Fluo-4 calcium flux, at 10 µM; hits give high values. On the technique in general: Calcium assays in cells follow changes in intracellular calcium, usually with a dye or a luminescent sensor.

Test [5] concerns the target Short transient receptor potential channel 4 (Mus musculus) (UniProt Q9QUQ5). The experiment in a line: blockers of DAMGO-evoked TRPC4 calcium flux – cell-based, Fluo4, HEK293 TRPC4beta/mu-opioid, confirmation (AID 2636). The note with it: at 10 µM; hits give high values.
Test [6] shares this target. In words: blockers of DAMGO-evoked TRPC4 calcium flux – cell-based, second round, Fluo4, HEK293 TRPC4beta/mu-opioid, 1 µM, confirmation (AID 2637;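 active means calcium signal ratio cut to more than 3 SD under the fully stimulated control mean yet still positive, in both repeats and the primary screen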;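 on inhibition: percent of integrated ratio relative to wells lacking test compound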). The note with it: at 1 µM; hits give high values.
The target is the same in test [7]. The experiment in a line: calcium entry via TRPC4 opening agents – cell-based, HEK293 TRPC4/mu-opioid, Fluo-4 calcium, dose response (AID 434937;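 active means primary screen activator hit with a dose response curve and TRPC4 channel activation at any tested dose; inactive means no activation, no dose response, or not a primary hit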). To be noted: HEK293 TRPC4 cells, Fluo-4 calcium fluorescence ratio; series mostly up to 20 µM.
The target is the same in test [8]. In words: potentiation of DAMGO-evoked TRPC4 calcium signal – cell-based, HEK293 TRPC4/mu-opioid, Fluo-4 calcium, EC20 DAMGO, dose response (AID 434941;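 active means earlier screen potentiator hit that boosts the TRPC4 ion channel at some dose, with a dose response; inactive means no potentiation, no dose response, or not a prior hit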;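 further: calcium entry triggered by an EC20 dose of DAMGO at the co-expressed mu-opioid receptor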). To be noted: HEK293 TRPC4/mu-opioid cells, Fluo-4 calcium fluorescence; series mostly up to 20 µM.
The target of test [9] is Short transient receptor potential channel 6 (Mus musculus) (UniProt Q61143). The experiment in a line: TRPC6 blockade by TRPC4 inhibitor hits – cell-based, HEK293, membrane potential dye, duplicate, selectivity assay for TRPC4 inhibitor project, confirmation (AID 434948;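 active means active in primary screen and both duplicates, each dropping signal beyond three positive-control SD with fluorescence still positive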). To be noted: HEK293 TRPC6, membrane potential dye fluorescence, at 10 µM, stimulated with maximal-effect acetylcholine; hits give high values.

Test [10] has the same target. In words: TRPC6 opening by TRPC4 activator hits – cell-based, HEK293, membrane potential dye, duplicate, selectivity assay for TRPC4 activator project, confirmation (AID 434950;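 active means membrane potential signal rise above negative control mean plus 3 SD in both duplicates, also active in the earlier TRPC4 screen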). The note with it: HEK293 TRPC6, membrane potential fluorescence, at 10 µM; activation: hits give high values; outcome: activation.
Test [11] shares this target. The experiment in a line: positive modulators of mouse TRPC6 channel – HEK293 cells, membrane potential dye, duplicate, selectivity assay for TRPC4 potentiator project, confirmation (AID 434952;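 active means compound raising the membrane signal above positive-control mean plus 3 SD in both repeats, and a primary screen hit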). To be noted: HEK293 TRPC6, membrane potential dye fluorescence, at 10 µM, maximal acetylcholine added after compound; hits give high values.
Test [12] concerns the target Short transient receptor potential channel 4 (Mus musculus) (UniProt Q9QUQ5). In words: calcium flux activators in TRPC4/5HT1a cells, counter-screen for TRPC4 activator project, cell-based, second counter screen, HEK293 TRPC4/5HT1a, Fluo-4 (AID 434977;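 active means calcium signal rise above buffer-control mean plus 5 SD in both duplicates, and also a hit in the primary screen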). The note with it: Fluo-4 calcium flux, at 10 µM; hits give high values.
The nature of test [13]: serotonin-gated TRPC4 signal block – cell-based, second counter screen, HEK293 TRPC4/5HT1a, Fluo-4, counter-screen for TRPC4 inhibitor project, confirmation (AID 434978;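 active means primary screen active whose calcium signal fell more than 3 SD beyond the full-serotonin control mean in both duplicate plates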;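 on outcome: serotonin given first at submaximal then at maximal dose after compound preincubation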). To be noted: Fluo-4 calcium flux, at 10 µM, serotonin added to trigger calcium flux; hits give high values. Background: A counterscreen serves to expose hits that act by an unwanted route or on another target.

Test [14] relates to TRPC4 (mouse), co-expressed with 5HT1a in HEK293. The experiment in a line: enhancement of serotonin-evoked TRPC4 response – cell-based, second counter screen, HEK293 TRPC4/5HT1a, Fluo-4, counter-screen for TRPC4 potentiator project, confirmation (AID 434979;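 active means signal rise over 3 SD above mean of control wells given weak agonist, in both repeats and first screen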). To be noted: Fluo-4 calcium flux, at 10 µM, serotonin added at its EC20 dose; hits give high values.
Test [15] is described as follows: nonspecific calcium rise without TRPC4 – cell-based, HEK293 mu-opioid receptor line, counter-screen for TRPC4 activator project, confirmation (AID 449723;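 active means hit in primary screen, with calcium signal over 5 SD above buffer well mean in both duplicates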;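 further: counter screen cells carry the mu-opioid receptor alone and lack TRPC4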). The note with it: HEK293 mu-opioid cells, Fluo-4 calcium fluorescence, at 10 µM; hits give high values.
A short description of test [16]: nonspecific potentiation of DAMGO calcium response – cell-based, HEK293 mu-opioid receptor line, counter-screen for TRPC4 allosteric potentiator project, confirmation (AID 449724;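 active means calcium signal rise more than 3 SD above the low-dose agonist control mean, in both duplicate plates and the primary screen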;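 further: HEK293 cells carrying mu-opioid receptor only with no TRPC4 channel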). The note with it: HEK293 mu-opioid receptor cells, Fluo-4 calcium flux, at 10 µM, compound added before EC20 DAMGO stimulus; hits give high values.

For part of these data: Potency and affinity values are given separately. The source made the active and inactive calls.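 How the source made its calls, unless noted: active means calcium signal cut by more than 3 SD below the full-agonist control yet still positive, in both repeats and the earlier primary screen; inactive means the rest.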

Short transient receptor potential channel 6 (Mus musculus), sequence (Q61143 whole entry, looked up): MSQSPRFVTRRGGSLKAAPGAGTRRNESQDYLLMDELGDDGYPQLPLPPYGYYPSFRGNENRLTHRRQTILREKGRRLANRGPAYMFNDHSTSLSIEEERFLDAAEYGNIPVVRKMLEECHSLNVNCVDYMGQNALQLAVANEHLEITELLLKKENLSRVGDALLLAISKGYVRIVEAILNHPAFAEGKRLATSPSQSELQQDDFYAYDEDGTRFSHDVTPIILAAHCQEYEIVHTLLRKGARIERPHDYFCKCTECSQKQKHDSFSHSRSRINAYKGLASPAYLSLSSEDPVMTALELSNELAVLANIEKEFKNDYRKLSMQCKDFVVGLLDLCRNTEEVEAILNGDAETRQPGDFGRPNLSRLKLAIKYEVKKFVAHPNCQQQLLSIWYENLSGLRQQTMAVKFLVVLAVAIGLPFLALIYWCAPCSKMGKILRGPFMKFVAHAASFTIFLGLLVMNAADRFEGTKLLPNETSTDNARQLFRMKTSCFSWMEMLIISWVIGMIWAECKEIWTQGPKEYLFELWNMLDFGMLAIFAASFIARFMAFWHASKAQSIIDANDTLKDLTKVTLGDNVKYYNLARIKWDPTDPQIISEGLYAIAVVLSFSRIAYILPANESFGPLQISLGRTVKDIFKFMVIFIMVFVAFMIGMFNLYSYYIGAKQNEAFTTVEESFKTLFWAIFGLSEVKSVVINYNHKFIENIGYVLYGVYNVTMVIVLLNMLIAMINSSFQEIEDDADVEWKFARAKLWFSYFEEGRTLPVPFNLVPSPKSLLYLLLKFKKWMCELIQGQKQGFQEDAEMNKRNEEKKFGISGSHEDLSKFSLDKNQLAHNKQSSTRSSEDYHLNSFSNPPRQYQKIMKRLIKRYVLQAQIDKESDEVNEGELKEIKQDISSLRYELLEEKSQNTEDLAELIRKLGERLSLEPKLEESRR
Short transient receptor potential channel 4 (Mus musculus), sequence (Q9QUQ5 whole entry, looked up): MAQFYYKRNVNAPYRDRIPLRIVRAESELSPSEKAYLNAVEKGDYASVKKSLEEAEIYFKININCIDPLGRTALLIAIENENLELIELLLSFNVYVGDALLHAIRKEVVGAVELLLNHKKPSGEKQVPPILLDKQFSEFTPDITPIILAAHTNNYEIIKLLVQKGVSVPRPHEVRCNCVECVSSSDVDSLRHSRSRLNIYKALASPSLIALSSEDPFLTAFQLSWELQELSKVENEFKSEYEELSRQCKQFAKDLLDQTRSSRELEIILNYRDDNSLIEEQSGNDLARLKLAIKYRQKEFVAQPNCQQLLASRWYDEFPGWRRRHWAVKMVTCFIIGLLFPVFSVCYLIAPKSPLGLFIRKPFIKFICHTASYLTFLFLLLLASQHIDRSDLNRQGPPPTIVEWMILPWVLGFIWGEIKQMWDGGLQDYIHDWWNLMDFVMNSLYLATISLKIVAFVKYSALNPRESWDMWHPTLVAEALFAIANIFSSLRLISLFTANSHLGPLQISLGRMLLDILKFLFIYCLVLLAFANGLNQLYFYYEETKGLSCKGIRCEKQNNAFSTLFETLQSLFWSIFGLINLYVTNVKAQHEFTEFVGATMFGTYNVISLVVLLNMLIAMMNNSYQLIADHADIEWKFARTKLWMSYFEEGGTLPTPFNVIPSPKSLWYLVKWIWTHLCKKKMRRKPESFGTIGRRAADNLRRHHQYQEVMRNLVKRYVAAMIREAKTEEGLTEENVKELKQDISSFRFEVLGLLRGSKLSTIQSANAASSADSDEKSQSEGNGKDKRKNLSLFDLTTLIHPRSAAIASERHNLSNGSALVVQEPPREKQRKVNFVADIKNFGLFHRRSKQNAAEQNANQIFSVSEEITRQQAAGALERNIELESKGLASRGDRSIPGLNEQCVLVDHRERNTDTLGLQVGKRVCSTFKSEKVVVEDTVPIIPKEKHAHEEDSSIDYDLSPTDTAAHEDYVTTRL

As a reminder, the inhibition is the share of the control response that was lost under treatment. With `Cc1ccc(Nc2cc(C)nc3ccc(C)cc23)cc1`, the outcome in test [1], in test [2], in test [3], in [4], in test [5] and in [6] was inactive. The outcome in test [7], in test [8], in test [10], in test [11], in test [12] and in test [14] was inactive. For the same molecule, the result in test [15] and in [16] was inactive. Also, the values for the inhibition in test [9] and in test [13] were 35% (active) and 25.7% (active), respectively.

Regarding `Cc1[nH]nc(-c2ccc(O)cc2O)c1-c1ccc(Cl)cc1`, the result in [1], in test [2], in [3], in test [4], in [6] and in [7] was inactive. Also, the outcome in test [8], in test [9], in [10], in [11], in test [12] and in test [14] was inactive. Further, the result in test [15] and in [16] was inactive. For the same molecule, the figures for the inhibition in test [5] and in [13] were 86% (active) and 23.5% (active), respectively.

For `Cc1ccc(Oc2ccccc2/C=N/O)cc1`, the result in test [1], in [2], in test [3], in test [4], in test [6] and in [7] was inactive. Besides, the outcome in test [8], in [9], in [10], in test [11], in [12] and in test [14] was inactive. The outcome in [15] and in test [16] was inactive. In addition, the results for the inhibition in test [5] and in test [13] were 89% (active) and 10.1% (active), respectively.

With `N#C/C(=N\Nc1cccc([N+](=O)[O-])c1)C(=O)c1ccc(Br)cc1`, the outcome in test [1], in [2], in [3], in [4], in [6] and in test [7] was inactive. The result in test [8], in [10], in test [11], in [12], in test [14] and in [15] was inactive. Moreover, the outcome in test [16] was inactive. In addition, the inhibition in test [5] is 98% (active); in test [9] it was 21.5% (active); in [13], 12.4% (active).

In the case of `OCCNc1nc(NCc2ccccc2)c2ccccc2n1`, the result in [1], in test [2], in test [3], in [4], in test [7] and in [8] was inactive. For the same molecule, the result in test [9], in test [10], in test [11], in test [12], in test [14] and in test [15] was inactive. Moreover, in test [16], the outcome was inactive. Also, the inhibition in test [5] was 96% (active); in [6], 61% (active); in test [13] it was 21.4% (active).

As to `Cc1ccn2c(-c3csc(NCc4ccco4)n3)c(C)nc2c1`, the outcome in test [1], in test [2], in test [3], in [4], in test [6] and in test [7] was inactive. Also, the outcome in test [8], in test [9], in test [10], in [11], in [12] and in [14] was inactive. For the same molecule, the outcome in test [15] and in test [16] was inactive. Further, the inhibition in test [5] is 96% (active); in test [13] it was 22.8% (active).

As for `O=C(NCCN1CCOCC1)c1ccc2c(c1)N(Cc1ccc(F)cc1)C(=O)CS2`, the outcome in [1], in test [2], in test [3], in test [4], in test [5] and in test [6] was inactive. Besides, the outcome in [7], in test [8], in test [9], in test [10], in test [11] and in test [12] was inactive. The result in test [13], in test [14], in test [15] and in test [16] was inactive.

For the molecule `CCOC(=O)c1c(NC(=O)C2CC(Cl)=CCC2C(=O)O)sc2c1CCCCC2` (stereo not given), the result in test [1], in [2], in test [3], in [4], in [7] and in test [8] was inactive. Besides, the call in test [9], in [10], in test [11], in test [12], in test [14] and in test [15] was inactive. Besides, in test [16], the result was inactive. The inhibition in test [5] was 96% (active); in test [6] it was 43% (active); in test [13], 31.8% (active).

Consider `N=c1c2c(n(Cc3ccccc3)c3c1CCC3)CCC2`, for which the outcome in test [1], in [2], in test [3], in test [4], in test [6] and in test [7] was inactive. Besides, the outcome in test [8], in test [10], in test [11], in [12], in test [14] and in test [15] was inactive. The result in test [16] was inactive. Moreover, the values for the inhibition in test [5], in test [9] and in test [13] were 65% (active), 53.5% (active) and 37.3% (active), respectively.

As for `COc1ccc(CN2CCN(C(=O)c3ccc(F)cc3)CC2)c(OC)c1`, the result in [1], in test [2], in test [3], in [4], in test [7] and in test [8] was inactive. Further, the call in test [9], in test [10], in test [11], in test [12], in [14] and in test [15] was inactive. Further, in test [16], the result was inactive. Also, the inhibition is 93% (active) in [5], 57% (active) in test [6] and 35.3% (active) in test [13].

On to `O=C(Cn1c(NCCCO)nc2ccccc21)c1ccc(Br)cc1`, for which the outcome in [1], in test [2], in test [3], in [4], in test [7] and in test [8] was inactive. Further, the molecule was classed as inactive in test [9], in test [10], in [11], in [12], in [14] and in test [15]. Further, the result in test [16] was inactive. The inhibition was 88% (active) in test [5], 52% (active) in [6] and 28.7% (active) in test [13].

Consider `Cc1ccc(C(=O)NC(=S)Nc2c(C)ccc3nsnc23)cc1`, for which the result in test [1], in [2], in [3], in test [4], in test [7] and in test [8] was inactive. Also, the result in test [9], in test [10], in test [11], in [12], in test [14] and in [15] was inactive. Also, the outcome in test [16] was inactive. The inhibition was 86% (active) in [5], 45% (active) in test [6] and 18.1% (active) in [13].

In the case of `Clc1ccc2c(c1)-c1nnc(Br)n1-c1ccccc1S2`, the result in test [1], in test [2], in test [3], in [4], in [6] and in test [7] was inactive. In addition, the result in [8], in test [9], in [10], in [11], in test [12] and in test [13] was inactive. Further, the result in [14], in test [15] and in test [16] was inactive. For the same molecule, in [5], the inhibition was 83% (active).

As for `CCn1c(NCc2c[nH]c3ccccc23)nc2ccccc21`, the outcome in [1], in test [2], in [3], in [4], in [6] and in [7] was inactive. The result in [8], in [9], in test [10], in test [11], in test [12] and in test [14] was inactive. Also, the result in test [15] and in test [16] was inactive. Moreover, the inhibition in [5] was 89% (active); in [13], 32.7% (active).

As to `Nc1c2c(nc3ccccc13)CCC2`, the outcome in test [1], in test [2], in test [3], in test [4], in test [7] and in [8] was inactive. In addition, the molecule was called inactive in test [10], in test [11], in test [12], in test [14], in [15] and in test [16]. For the same molecule, the inhibition was 97% (active) in test [5], 44% (active) in test [6], 16.5% (active) in test [9] and 29.6% (active) in test [13].
